C diff HTS – C. difficile growth inhibitors, primary screen, HTS; Clostridium difficile clinical isolate growth, OD600, 24 h; hits give low values; growth activity, negative = inhibition, % at 16 µg/mL (by protocol); actives 0.25% (n = 86,000); AID 1259249, 2017;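 active = mean growth activity at or below -80% and every replicate also at or below -80%; inconclusive = mean at or below -80% but some replicate above -80%; inactive = mean growth activity above -80%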;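 note: 0% = DMSO wells and -100% = levofloxacin 16 µg/mL wells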
Pf Dd2 growth – P. falciparum Dd2 growth inhibitors, primary screen, SYBR Green fluorescence, single dose replicates | 72 h; hits give low values | actives 2.3% (n = 94,000) | activity change, % at 10 µM | AID 1159554, 2015; in the data active = activity change below about -80%; inconclusive = no clear call, values can overlap the other calls
Numbers without * were called inactive; ? = inconclusive; . = not tested or not shown. Compounds with a hit are over-represented: about 2.3% of the library has one in this group of screens.

SMILES	C diff HTS	Pf Dd2 growth
O=C1CN(Cc2ccc(F)cc2)C[C@@H]2[C@@H](c3ccc(Br)cc3)[C@H](CO)N12	3.9	-87.2*
CCC(=O)N1C[C@@H](C)[C@@H](OC)CN(C)C(=O)c2cc(NC(=O)c3ccccc3)ccc2OC[C@@H]1C	.	-37.2
C[C@@H]1CCCCO[C@@H](CN(C)S(=O)(=O)c2ccc(F)cc2)[C@@H](C)CN([C@@H](C)CO)C(=O)c2cc(NC(=O)Nc3cccc4ccccc34)ccc2O1	3.6	-83.8*
CN(C)C(=O)c1cccc(-c2cccc(-c3nc(C(=O)NC4CCCCC4)cc4c3[C@@H](CCO)N([S@](=O)C(C)(C)C)C4)c2)c1	.	-87.2*
COc1ccc(CN(C)C[C@@H]2Oc3c(NC(=O)Nc4cccc5ccccc45)cccc3C(=O)N([C@H](C)CO)C[C@@H]2C)cc1	3.0	-5.7
COc1ccc(NC(=O)N2[C@@H]3CNC[C@H]2C3c2ccc(-c3cccc(OC)c3)cc2)cc1 (stereo partly specified)	48.9	4.2
C[C@@H]1CN([C@H](C)CO)C(=O)c2cc(N(C)C)ccc2O[C@@H](C)CCCCO[C@H]1CN(C)S(=O)(=O)c1ccc(Cl)cc1	-4.4	-84.3*
C[C@@H]1CN([C@H](C)CO)C(=O)Cc2cc(N(C)C)ccc2O[C@@H]1CN(C)S(C)(=O)=O	-1.7	16.2
Cc1ccc(S(=O)(=O)N(C)C[C@H]2OCCCC[C@H](C)Oc3ccc(NC(=O)Nc4ccccc4)cc3C(=O)N([C@@H](C)CO)C[C@H]2C)cc1	8.6	-91.0*
C[C@H](CO)N1C[C@H](C)[C@@H](CN(C)C(=O)Nc2ccccc2)Oc2ccc(NC(=O)c3ccncc3)cc2CC1=O	-3.0	-2.0
COc1ccccc1C#Cc1ccc([C@H]2[C@H](C#N)N(C(=O)C3CC3)[C@H]2CO)cc1	5.3	-36.8
C[C@@H]1CCCCO[C@H](CN(C)S(=O)(=O)c2cccs2)[C@H](C)CN([C@H](C)CO)C(=O)c2cc(NS(=O)(=O)c3ccc(Cl)cc3)ccc2O1	3.1	-87.2*
Cc1ccccc1-c1ccc(C2[C@H]3CNC[C@@H]2N3Cc2ccc3c(c2)OCO3)cc1 (stereo partly specified)	-0.2	4.1
COc1ccccc1S(=O)(=O)N(C)C[C@H]1OCc2ccccc2-c2c(n(C)c3ccccc23)C(=O)N([C@H](C)CO)C[C@@H]1C	7.5	-84.8*
CN(C)C(=O)c1ccc(-c2ccc(C3[C@H]4CNC[C@@H]3N4C(=O)Nc3cccc(Cl)c3)cc2)cc1 (stereo partly specified)	-2.7	37.3
C[C@@H]1CCCCO[C@@H](CN(C)S(=O)(=O)c2ccc(Cl)cc2)[C@@H](C)CN([C@@H](C)CO)C(=O)c2cc(NS(=O)(=O)c3ccccc3)ccc2O1	0.7	-70.2
C[C@H]1CCCCO[C@@H](CN(C)S(=O)(=O)c2ccccc2)[C@@H](C)CN([C@@H](C)CO)C(=O)c2cc(NC(=O)c3ccccc3)ccc2O1	.	-67.7
C[C@@H]1CN([C@@H](C)CO)C(=O)c2cccc(NC(=O)Nc3ccc(F)cc3)c2O[C@@H]1CN(C)Cc1ccc(Oc2ccccc2)cc1	.	-36.4
C[C@H]1CCCCO[C@@H](CN(C)Cc2ccc(Cl)c(Cl)c2)[C@@H](C)CN([C@@H](C)CO)C(=O)c2cc(NC(=O)Nc3ccc(C(F)(F)F)cc3)ccc2O1	5.3	-78.4
COc1ccc(NC(=O)Nc2ccc3c(c2)CC(=O)N([C@@H](C)CO)C[C@@H](C)[C@H](CN(C)CC2CC2)O3)cc1	-3.1	-40.7
Cc1noc(C)c1S(=O)(=O)Nc1ccc2c(c1)C(=O)N([C@@H](C)CO)C[C@H](C)[C@@H](CN(C)CC1CC1)OCCCC[C@@H](C)O2	-0.7	-52.5
COc1ccc(NC(=O)N(C)C[C@H]2OCc3ccccc3-c3c(n(C)c4ccccc34)C(=O)N([C@H](C)CO)C[C@H]2C)c(OC)c1	-12.1	-65.7
C[C@@H]1CN([C@H](C)CO)C(=O)c2cccc(NC(=O)c3cnccn3)c2O[C@@H]1CN(C)Cc1ccc(C(=O)O)cc1	0.9	4.4
COc1ccc(S(=O)(=O)N(C)C[C@H]2OCCCC[C@@H](C)Oc3ccc(NC(=O)Nc4ccc5c(c4)OCO5)cc3C(=O)N([C@@H](C)CO)C[C@H]2C)cc1	-2.9	-84.7*
COc1ccc2c3c([nH]c2c1)[C@@H](CO)N(C(=O)CN(C)C)CC31CCN(CC2CCCCC2)CC1	4.7	-87.2*
SMILES	C diff HTS	Pf Dd2 growth
C[C@H]1CN([C@@H](C)CO)C(=O)c2cccc(NC(=O)CCCCCC(=O)Nc3ccccc3N)c2O[C@@H]1CN(C)Cc1ccc(Cl)c(Cl)c1	2.2	-91.7*
O=C(c1ccccc1)N1C[C@H]2[C@@H](c3ccccc31)[C@H](CO)N2C(=O)c1ccccn1	-3.3	4.1
COc1ccccc1C#Cc1ccc2c(c1)[C@@H]1[C@@H](CCN1C(=O)c1ccccc1)[C@@H](CO)N2	73.6	-28.3
CC(C)NC(=O)NCC[C@@H]1CC[C@H](NC(=O)Nc2ccccc2)[C@@H](CO)O1	.	5.2
O=C(C1CCCC1)N1CC(=O)N2[C@H](CO)[C@H](c3ccc(-c4cccnc4)cc3)[C@H]2C1	-5.5	-90.5*
C[C@H]1CN([C@@H](C)CO)C(=O)c2cc(NS(=O)(=O)c3ccc(Cl)cc3)ccc2O[C@@H]1CN(C)Cc1ccc(Cl)c(Cl)c1	43.2	2.5
C[C@H](CO)N1C[C@H](C)[C@H](CN(C)Cc2ccccc2)OCCCC[C@H](C)Oc2ccc(NS(=O)(=O)c3cn(C)cn3)cc2C1=O	5.5	-17.3
C[C@@H]1CCCCO[C@H](CN(C)C(=O)Cc2ccccc2)[C@H](C)CN([C@H](C)CO)C(=O)c2cc(NC(=O)Nc3ccc(F)cc3)ccc2O1	3.2	-85.3*
C[C@H]1CN([C@@H](C)CO)S(=O)(=O)c2ccc(C#Cc3ccncc3)cc2O[C@H]1CN(C)S(=O)(=O)c1ccc(F)cc1	9.8	-89.4*
C[C@@H]1CN([C@@H](C)CO)S(=O)(=O)c2ccc(-c3ccccc3)cc2O[C@H]1CN(C)C(=O)c1ccccc1F	11.8	-26.5
COc1ccc2c3c(n(C)c2c1)[C@@H](CO)N(CC1CC1)CC31CN(C(=O)c2ccc3c(c2)OCO3)C1	3.4	-74.1
COc1ccc(S(=O)(=O)Nc2ccc3c(c2)C(=O)N([C@@H](C)CO)C[C@H](C)[C@@H](CN(C)C(=O)Nc2ccc(C(F)(F)F)cc2)OCCCC[C@H](C)O3)cc1	2.1	-74.8
C[C@H]1CN([C@@H](C)CO)C(=O)c2c(c3ccccc3n2C)-c2ccccc2CO[C@H]1CN(C)S(=O)(=O)c1cccs1	-5.2	-39.1
COc1ccc(NC(=O)N(C)C[C@@H]2Oc3ccc(NC(=O)Nc4ccccc4)cc3CC(=O)N([C@@H](C)CO)C[C@H]2C)cc1	0.3	-9.5

Compound activity from PubChem.
